Values joined by “and” are separate entries in the source; they are usually repeats but may differ in a detail not shown here. Equal entries are not always repeated. Records with an inconclusive call do not appear. Active and inactive are the calls of the source. Unless noted, the call rests on the fitted dose curve; in most records, active means well fitted curve in the direction sought with a large enough effect in the repeat runs; inconclusive means weak or mixed curves; inactive means no such curve, though single readings can be large; an effect the other way counts as inactive or inconclusive.
Tests used:
[1] = qHTS assay to identify small molecule antagonists of the glucocorticoid receptor (GR) signaling pathway - cell viability counter screen (AID 720693); further: nearly all actives have a fitted effect of over 55% in size
[2] = qHTS assay for identifying genotoxic compounds that show differential cytotoxicity against isogenic chicken DT40 cell lines with known DNA damage response pathways - wild type cell line (AID 743012); further: nearly all actives have a fitted effect of over 60% in size; further: potency means the concentration at half of the fitted maximal effect
In short: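 Quantitative HTS on parental DT40 cells: 40 h compound treatment at 37 C/5% CO2, with viability then determined by CellTiter-Glo luminescence. Values serve as the DNA repair-proficient reference for differential cytotoxicity.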

[3] = qHTS assay for identifying genotoxic compounds that show differential cytotoxicity against isogenic chicken DT40 cell lines with known DNA damage response pathways - Rev3 mutant cell line (AID 743014); further: nearly all actives have a fitted effect of over 55% in size; further: potency means the concentration at half of the fitted maximal effect
[4] = qHTS assay for identifying genotoxic compounds that show differential cytotoxicity against isogenic chicken DT40 cell lines with known DNA damage response pathways - Rad54/Ku70 mutant cell line (AID 743015); further: nearly all actives have a fitted effect of over 60% in size; further: potency means the concentration at half of the fitted maximal effect
[5] = qHTS assay to identify small molecule antagonists of the androgen receptor (AR) signaling pathway - cell viability counter screen (AID 743033; further: nearly all actives have a fitted effect of over 45% in size)
[6] = qHTS assay to identify small molecule antagonists of the androgen receptor (AR) signaling pathway using the MDA cell line - cell viability counter screen (AID 743041; further: nearly all actives have a fitted effect of over 45% in size; further: potency means the concentration at half of the fitted maximal effect)
In short: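 Cells were plated at 3,000 per well and left 5 h. Compounds in DMSO were then pinned in, followed by R1881. After 16 h at 37C, CellTiter-Fluor fluorescence gave viability.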

[7] = target: Androgen receptor (Homo sapiens) (UniProt P10275); assay: qHTS assay to identify small molecule antagonists of the androgen receptor (AR) signaling pathway (AID 743035; active means well fitted inhibition curve with a large enough effect in the signal ratio in the repeat runs, not every such curve was filed as active; the % refers to the signal ratio; further: potency means the concentration at half of the fitted maximal effect)
In short: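 Cell line: GeneBLAzer AR-UAS-bla GripTite (HEK293). Stimulus: R1881 added after compound. Exposure: 16 h, 37C, 5% CO2. Readout: LiveBLAzer B/G FRET fluorescence after 2 h at room temperature.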

[8] = target: Androgen receptor (Homo sapiens) (UniProt P10275); assay: qHTS assay to identify small molecule agonists of the androgen receptor (AR) signaling pathway (AID 743036; active means well fitted activation curve with a large enough effect in the signal ratio in the repeat runs, with a control signal flat, not every such curve was filed as active; the % refers to the signal ratio)
In short: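 Activation was read as beta-lactamase FRET signal from LiveBLAzer B/G substrate, added for 2 h at room temperature. Before that, GeneBLAzer AR-UAS-bla GripTite (HEK293) cells had 16 h compound exposure at 37C.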

[9] = target: Androgen receptor (Homo sapiens) (UniProt P10275); assay: qHTS assay to identify small molecule agonists of the androgen receptor (AR) signaling pathway using the MDA cell line (AID 743040; further: nearly all actives have a fitted effect of over 20% in size)
In short: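 Cells plated, 5 h at 37C/0% CO2; compound or DMSO pinned; 16 h at 37C; ONE-Glo added; luminescence measured after 30 min at room temperature. Reporter line: MDA-kb2 with MMTV-luciferase responsive to AR and GR.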

[10] = target: Androgen receptor (Homo sapiens) (UniProt P10275); assay: qHTS assay to identify small molecule antagonists of the androgen receptor (AR) signaling pathway using the MDA cell line (AID 743042; further: nearly all actives have a fitted effect of over 55% in size)
In short: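 Antagonist mode: compounds plus R1881 agonist added to MDA-kb2 AR-luc cells, incubated 16 h at 37C. Luciferase reporter luminescence quantified, with multiplexed CellTiter-Fluor readout for cell viability.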

Measured: Potency

Sequence of Androgen receptor (Homo sapiens) (P10275 whole entry, looked up): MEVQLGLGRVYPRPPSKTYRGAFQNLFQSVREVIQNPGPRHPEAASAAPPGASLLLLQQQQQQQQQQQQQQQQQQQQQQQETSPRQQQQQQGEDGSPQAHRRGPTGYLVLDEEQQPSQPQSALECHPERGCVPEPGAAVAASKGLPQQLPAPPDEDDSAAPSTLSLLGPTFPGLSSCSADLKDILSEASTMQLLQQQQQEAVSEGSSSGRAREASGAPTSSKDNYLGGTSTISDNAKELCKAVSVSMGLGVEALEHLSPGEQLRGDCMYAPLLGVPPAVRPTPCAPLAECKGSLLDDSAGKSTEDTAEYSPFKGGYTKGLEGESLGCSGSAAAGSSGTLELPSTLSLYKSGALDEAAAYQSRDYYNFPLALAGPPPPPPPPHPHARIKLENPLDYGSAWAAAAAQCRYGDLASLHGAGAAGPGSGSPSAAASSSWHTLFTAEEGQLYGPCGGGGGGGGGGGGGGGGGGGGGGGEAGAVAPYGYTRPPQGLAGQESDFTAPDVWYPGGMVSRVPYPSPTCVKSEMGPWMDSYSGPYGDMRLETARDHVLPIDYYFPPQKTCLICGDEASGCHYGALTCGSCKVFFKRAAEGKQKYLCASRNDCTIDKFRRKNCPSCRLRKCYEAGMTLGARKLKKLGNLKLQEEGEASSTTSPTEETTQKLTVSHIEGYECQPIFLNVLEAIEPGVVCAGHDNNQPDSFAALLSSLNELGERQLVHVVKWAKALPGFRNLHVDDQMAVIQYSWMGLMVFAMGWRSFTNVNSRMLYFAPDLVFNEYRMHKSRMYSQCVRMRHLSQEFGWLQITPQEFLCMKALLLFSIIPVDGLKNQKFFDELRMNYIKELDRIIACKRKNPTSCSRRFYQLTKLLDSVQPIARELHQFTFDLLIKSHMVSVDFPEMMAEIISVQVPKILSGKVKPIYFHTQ

Cn1c(=O)c2c(ncn2CC(O)CO)n(C)c1=O (stereo not drawn)
inactive: [1] | [2] | [3] | [4] | [5] | [6]

C=CCCCCCC
inactive: [1] | [2] | [3] | [4] | [5] | [6]

CC(=O)NCCCS(=O)(=O)O
inactive: [1] | [2] | [3] | [4] | [5] | [6]

N#Cc1c(F)cccc1F
inactive: [1] | [2] | [3] | [4] | [5] | [6]

CC(C)NCC(O)COc1ccc(CC(N)=O)cc1 (stereo not drawn)
inactive: [1] | [2] | [3] | [4] | [5] | [6]

Cc1cc(C)c(S(=O)(=O)O)cc1N=Nc1cc(S(=O)(=O)O)c2ccccc2c1O
active: [6] 30.6 µM
not listed: [4]
inactive: all other assays above

Cc1cc(O)ccc1N
active: [2] 13.8 µM | [3] 6.14 µM | [4] 9.74 µM
inactive: [1] | [9]

CC(=O)CC(=O)c1ccccc1
inactive: [1] | [2] | [3] | [4] | [5] | [6]

CCOC(=O)[C@H](CCc1ccccc1)N[C@H]1CCc2ccccc2N(CC(=O)O)C1=O
active: [2] 11.9 µM | [3] 23.7 µM | [4] 21.1 µM
inactive: [1] | [6]

Cn1c(NCCN(CCO)CCCc2ccc([N+](=O)[O-])cc2)cc(=O)n(C)c1=O
inactive: [1] | [2] | [3] | [4] | [5] | [6]

CC(CN)CCCN (stereo not drawn)
inactive: [1] | [2] | [3] | [4] | [5] | [6]

OC(CCN1CCCCC1)(c1ccccc1)C1CCCCC1 (stereo not drawn)
active: [2] 26.6 µM
inactive: [1] | [3] | [4] | [5] | [6]

CCCCCCCCCCCCCCC1CO1 (stereo not drawn)
inactive: [1] | [2] | [3] | [4] | [5] | [6]

Cn1sccc1=O
active: [2] 2.43 µM | [3] 3.06 µM | [4] 4.86 µM
inactive: [1] | [6]

Cc1ccccn1
inactive: [1] | [2] | [3] | [4] | [5] | [6]

CC(C(=O)O)c1ccc(C(=O)c2ccccc2)s1 (stereo not drawn)
not listed: [5] | [8]
inactive: all other assays above

NCCCN(CCO)CCO
not listed: [5] | [6] | [7]
inactive: all other assays above

CNS(=O)(=O)Cc1ccc2[nH]cc(CCN(C)C)c2c1
inactive: [1] | [2] | [3] | [4] | [6]

CC(=O)OCCc1ccccc1
inactive: [1] | [2] | [3] | [4] | [5] | [6]

CCCCCCCCCC(=O)OCC
inactive: [1] | [2] | [3] | [4] | [5] | [6]

O=c1c2ccccc2nnn1CCl
inactive: [1] | [2] | [3] | [4] | [5] | [6]

CC(C)NCC(O)c1cc(O)cc(O)c1 (stereo not drawn)
inactive: [1] | [2] | [3] | [4] | [5] | [6]

CC(=O)/C(C)=C/C1C(C)=CCCC1(C)C (stereo not drawn)
inactive: [1] | [2] | [3] | [4] | [5] | [6]

CCCCCCc1ccc(N)cc1
active: [2] 19.3 µM | [3] 34.4 µM | [4] 43.3 µM | [7] 24.5 µM
not listed: [5]
inactive: all other assays above

Nc1nc(N)c2nc(CNc3ccc(C(=O)N[C@@H](CCC(=O)O)C(=O)O)cc3)cnc2n1
inactive: [1] | [5] | [6]
active: [2] 11.9 µM | [3] 13.3 µM | [4] 23.7 µM and 1.4 nM

CCOc1ccc2[nH]cc(C(=O)NCc3ccccc3)c(=O)c2n1
active: [2] 43.3 µM | [3] 48.6 µM | [4] 24.3 µM
inactive: [1] | [6]

OCCC1CCCCN1 (stereo not drawn)
inactive: [1] | [3] | [4] | [5] | [6]

Cc1ccc(O)c([C@H](CCN(C(C)C)C(C)C)c2ccccc2)c1
active: [2] 26.6 µM
inactive: [1] | [5] | [6]

CC[C@@H]1C[C@H](N(Cc2cc(C(F)(F)F)cc(C(F)(F)F)c2)C(C)=O)c2cc(C(F)(F)F)ccc2N1C(=O)OC(C)C
inactive: [1] | [5] | [6]
active: [2] 27.3 µM

CCOC(=O)CC(=O)c1cc(F)c(Cl)nc1Cl
inactive: [1] | [3] | [4] | [5] | [6]

CCOC(=O)C1=NN(c2ccccc2)C(=O)C1
inactive: [1] | [2] | [4] | [5] | [6]
